From PubChem BioAssay (NCI)
This is part of a sample that, as a whole, favours compounds with a hit. Of some 79,000 tested, about 15% had one in any assay. Unmarked numbers belong to inactive results. The source made the active and inactive calls. No stated cut-off is given here; in the data, active means growth inhibition above about 70%; inactive means the rest.

What was measured:
[1] = NCI Yeast Anticancer Drug Screen. Data for the rad50 strain (AID 155);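 further: 0% = growth of vehicle-only cultures of the same strain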; conditions: S. cerevisiae rad50 strain growth inhibition; at 50.0 µM; hits give high values
Procedure, shortened: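 Inhibition values express reduced yeast growth in compound-treated cultures relative to vehicle-treated controls.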

[2] = NCI Yeast Anticancer Drug Screen. Data for the mec2-1 strain (AID 157); conditions: S. cerevisiae mec2-1 strain, at 50.0 µM, hits give high values
Procedure, shortened: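 Cells of the genetically defined mec2-1 yeast strain are incubated with test compound. Inhibition of growth is calculated against vehicle-treated controls.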

[3] = NCI Yeast Anticancer Drug Screen. Data for the sgs1 mgt1 strain (AID 161);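 further: 0% = growth of cultures given vehicle only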; conditions: S. cerevisiae sgs1 mgt1 strain, at 50.0 µM, hits give high values
Procedure, shortened: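 Test agents were incubated with a DNA-repair-mutant yeast strain. Growth was then read and compared against vehicle-treated controls.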

[4] = NCI Yeast Anticancer Drug Screen. Data for the cln2 rad14 strain (AID 165);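 further: 0% = growth equal to vehicle treated cultures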; conditions: S. cerevisiae cln2 rad14 strain, at 50.0 µM, hits give high values
Procedure, shortened: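 The screen exposed genetically defined yeast (cln2 rad14) to test compounds and scored growth inhibition relative to vehicle-treated controls.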

[5] = NCI Yeast Anticancer Drug Screen. Data for the bub3 strain (AID 167); conditions: S. cerevisiae bub3 mutant strain, at 50.0 µM, hits give high values
Procedure, shortened: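 Steps: expose the mutant yeast strain to compound; grow alongside vehicle-treated cultures; measure growth; express inhibition against the vehicle cultures.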

[6] = NCI Yeast Anticancer Drug Screen. Data for the mlh1 rad18 strain (AID 175); conditions: S. cerevisiae mlh1 rad18 strain growth inhibition; at 50.0 µM; hits give high values
Procedure, shortened: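 Compound-treated yeast growth, normalised to vehicle controls. Strain bears defined DNA repair mutations.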

CN(Cc1cccc(Cl)c1)C(=O)Nc1ccccc1Cl
growth inhibition [1]: -1.25% | growth inhibition [2]: 48.8% | growth inhibition [3]: 47.5% | growth inhibition [4]: -21% | growth inhibition [5]: 34.6% | growth inhibition [6]: 53.4%

COc1ccc2c(=O)c(Cc3c[nH]c4ccccc34)coc2c1
growth inhibition [1]: 27.6% | growth inhibition [2]: 12% | growth inhibition [3]: 29% | growth inhibition [4]: -35.6% | growth inhibition [5]: 9.85% | growth inhibition [6]: 19.2%

COCCN(C(=O)c1ccccc1)C1CCC2(SCCS2)c2[nH]c3ccccc3c21 (stereo unspecified)
growth inhibition [1]: 16.1% | growth inhibition [2]: 14.6% | growth inhibition [3]: 3.75% | growth inhibition [4]: -35.2% | growth inhibition [5]: -1.75% | growth inhibition [6]: 41%

O=C(O)CNc1ccccc1.[Cu+2]
growth inhibition [1]: -38.5% | growth inhibition [2]: -28.1% | growth inhibition [3]: -51.5% | growth inhibition [4]: 6.95% | growth inhibition [5]: -35.9% | growth inhibition [6]: -15.8%

CC1=N/C(=C/c2ccccc2)C(=O)O1
growth inhibition [1]: 7.6% | growth inhibition [2]: 0.75% | growth inhibition [3]: 11.6% | growth inhibition [4]: -26.7% | growth inhibition [5]: 12.5% | growth inhibition [6]: 10%

CC(C)=CC1C(COCc2cc3c(cc2Br)OCO3)C1(C)C (stereo unspecified)
growth inhibition [1]: -12.3% | growth inhibition [2]: -9.45% | growth inhibition [3]: 3% | growth inhibition [4]: -34.2% | growth inhibition [5]: -7.05% | growth inhibition [6]: -3.95%

COc1ccc(SC(N(C)C)=[N+](C)C)cc1
growth inhibition [1]: -17.1% | growth inhibition [2]: 1.1% | growth inhibition [3]: 7.1% | growth inhibition [4]: 11.4% | growth inhibition [5]: 2.8% | growth inhibition [6]: 3.8%

N=C1/C(=C/c2ccco2)C(=O)N=C2SC=NN12
growth inhibition [1]: 7.75% | growth inhibition [2]: 19.1% | growth inhibition [3]: 13.2% | growth inhibition [4]: -9.6% | growth inhibition [5]: -5.6% | growth inhibition [6]: 20.9%

N#CCCOCCNCCSC(=O)c1ccccc1
growth inhibition [1]: 36.8% | growth inhibition [2]: 4.05% | growth inhibition [3]: 12.4% | growth inhibition [4]: 6.65% | growth inhibition [5]: 8.45% | growth inhibition [6]: 4.25%

O=Cc1ccc(-c2ccc(S(=O)(=O)O)cc2)o1
growth inhibition [1]: -35.5% | growth inhibition [2]: 6.85% | growth inhibition [3]: -41.3% | growth inhibition [4]: 25.8% | growth inhibition [5]: 3.55% | growth inhibition [6]: -3.2%

COC(=O)c1cccn1C(=O)c1ccc(C)c(OCc2ccccc2)c1[N+](=O)[O-]
growth inhibition [1]: 1.6% | growth inhibition [2]: -15.8% | growth inhibition [3]: 4.95% | growth inhibition [4]: -8.3% | growth inhibition [5]: 18.5% | growth inhibition [6]: 8.05%

N#CCCOC(=O)Nc1ccccc1
growth inhibition [1]: 21.9% | growth inhibition [2]: 2.4% | growth inhibition [3]: -6.7% | growth inhibition [4]: -40.6% | growth inhibition [5]: -8.3% | growth inhibition [6]: 0.6%

CC1(c2ccncc2)NC(=O)NC1=O (stereo unspecified)
growth inhibition [1]: 31.9% | growth inhibition [2]: -12.6% | growth inhibition [3]: 10.3% | growth inhibition [4]: 1.4% | growth inhibition [5]: -5.8% | growth inhibition [6]: 18.6%

CCCCCCCCCCCCCCCCN1C(=O)c2ccccc2S1(=O)=O
growth inhibition [1]: -14.7% | growth inhibition [2]: -15.8% | growth inhibition [3]: -10.5% | growth inhibition [4]: 32.5% | growth inhibition [5]: -2.2% | growth inhibition [6]: 5.1%

COc1ccc2nc3ccccc3c(NCCCN(C)C)c2c1
growth inhibition [1]: 33.7% | growth inhibition [2]: 41.1% | growth inhibition [3]: 36.5% | growth inhibition [4]: 60.1% | growth inhibition [5]: 6.65% | growth inhibition [6]: 12.3%

c1ccc(NP2(Nc3ccccc3)=NP(Nc3ccccc3)(Nc3ccccc3)=NP(Nc3ccccc3)(Nc3ccccc3)=N2)cc1
growth inhibition [1]: -12.2% | growth inhibition [2]: 5.55% | growth inhibition [3]: -10.4% | growth inhibition [4]: 15.2% | growth inhibition [5]: 17.1% | growth inhibition [6]: -2.2%

COCN(COC)c1nc(CCC(Br)(Br)Br)nc(N(COC)COC)n1
growth inhibition [1]: 36.5% | growth inhibition [2]: 11.5% | growth inhibition [3]: 21.9% | growth inhibition [4]: 37% | growth inhibition [5]: -2.85% | growth inhibition [6]: 31%

O=C(NC1CCC(CC2CCCCC2)CC1)c1ccccc1 (stereo unspecified)
growth inhibition [1]: -14.7% | growth inhibition [2]: 0.7% | growth inhibition [3]: -7.65% | growth inhibition [4]: 21.2% | growth inhibition [5]: 10.8% | growth inhibition [6]: 19.2%

CCOCCOC(=O)Nc1ccc(C)c(NC(=O)OCCOCC)c1
growth inhibition [1]: -0.55% | growth inhibition [2]: -18.8% | growth inhibition [3]: 8.65% | growth inhibition [4]: 4.45% | growth inhibition [5]: 5.35% | growth inhibition [6]: -4.8%

C[N+](C)(C)CC(O)CC#N (stereo unspecified)
growth inhibition [1]: -2.25% | growth inhibition [2]: 1.75% | growth inhibition [3]: -4% | growth inhibition [4]: -8.35% | growth inhibition [5]: 0.55% | growth inhibition [6]: -1.8%

Cc1cccc(C(C)(C)C)c1NC(=O)CC1C(=O)Nc2ccccc2S1(=O)=O (stereo unspecified)
growth inhibition [1]: 4.85% | growth inhibition [2]: 1.8% | growth inhibition [3]: -4.4% | growth inhibition [4]: 8.95% | growth inhibition [5]: 9.5% | growth inhibition [6]: 23.9%

Cc1cccc(/C=C/C(=O)C(C)CN(C)C)c1 (stereo unspecified)
growth inhibition [1]: 41.4% | growth inhibition [2]: 15.6% | growth inhibition [3]: 63% | growth inhibition [4]: 30.4% | growth inhibition [5]: 28.6% | growth inhibition [6]: 39.5%

CCN(CC)C(=O)Cc1[nH][nH]c(=O)c1C(=O)N(CC)CC
growth inhibition [1]: -31.9% | growth inhibition [2]: 2.45% | growth inhibition [3]: -42.9% | growth inhibition [4]: -7.6% | growth inhibition [5]: -28.6% | growth inhibition [6]: -41.3%

Oc1ccc(-c2nc(-c3cccnc3)c(-c3ccc(Cl)cc3)[nH]2)cc1
growth inhibition [1]: 3.25% | growth inhibition [2]: -19.2% | growth inhibition [3]: 19.9% | growth inhibition [4]: 12.8% | growth inhibition [5]: 39.6% | growth inhibition [6]: 81.7% (active)

COC(=O)/C(C#N)=C/c1ccco1
growth inhibition [1]: -34% | growth inhibition [2]: 6.65% | growth inhibition [3]: -14.2% | growth inhibition [4]: 2.5% | growth inhibition [5]: -2.05% | growth inhibition [6]: -21.6%

CC(=O)OCc1c(COC(C)=O)c(-c2ccc(Cl)c(Cl)c2)n2c1CCC2
growth inhibition [1]: 14.8% | growth inhibition [2]: -17.1% | growth inhibition [3]: 3.2% | growth inhibition [4]: 16.7% | growth inhibition [5]: -21.3% | growth inhibition [6]: 13.2%

COc1ccc(OC2OC(CO)C(OCc3ccccc3)C(OCc3ccccc3)C2OCc2ccccc2)cc1 (stereo unspecified)
growth inhibition [1]: 5.6% | growth inhibition [2]: -11.7% | growth inhibition [3]: -11.7% | growth inhibition [4]: 2.4% | growth inhibition [5]: -33.6% | growth inhibition [6]: -42.8%

O=C(c1ccccc1)C1C=CC=CN1Cc1ccccc1S(=O)(=O)O (stereo unspecified)
growth inhibition [1]: 13.5% | growth inhibition [2]: 0.6% | growth inhibition [3]: -3.95% | growth inhibition [4]: 3% | growth inhibition [5]: 1.75% | growth inhibition [6]: -19.2%

C1CCOC2(CCC3(CC2)OCCCCO3)OC1
growth inhibition [1]: -16.5% | growth inhibition [2]: 2.55% | growth inhibition [3]: -18.2% | growth inhibition [4]: -44.2% | growth inhibition [5]: -10.2% | growth inhibition [6]: -39.4%

NC(CCSc1ccccc1)C(=O)O (stereo unspecified)
growth inhibition [1]: -0.7% | growth inhibition [2]: 8.35% | growth inhibition [3]: -9.85% | growth inhibition [4]: -34.5% | growth inhibition [5]: -29.3% | growth inhibition [6]: -5.45%

Nc1ccc2c(c1)CC1CC(=O)NN=C21 (stereo unspecified)
growth inhibition [1]: 29.5% | growth inhibition [2]: 9.95% | growth inhibition [3]: 9.4% | growth inhibition [4]: 3.35% | growth inhibition [5]: -3.15% | growth inhibition [6]: -22.2%

O=[n+]1c2ccccc2n([O-])c2cn(-c3ccccc3)c(-c3ccccc3)c21
growth inhibition [1]: 73.5% (active) | growth inhibition [2]: 67.4% | growth inhibition [3]: 88.3% (active) | growth inhibition [4]: 80.5% (active) | growth inhibition [5]: 46.9% | growth inhibition [6]: 89.2% (active)

CCOC(=O)C1(C(=O)OCC)C2C=CC(C2)C1C(=O)OC (stereo unspecified)
growth inhibition [1]: -0.65% | growth inhibition [2]: -2.4% | growth inhibition [3]: 15.8% | growth inhibition [4]: -60.3% | growth inhibition [5]: 8.45% | growth inhibition [6]: 8.3%

COc1ccc2c(c1)C(=O)C1CCC(=O)N1C2c1ccc2c(c1)OCO2 (stereo unspecified)
growth inhibition [1]: -9.65% | growth inhibition [2]: 18.3% | growth inhibition [3]: 10.2% | growth inhibition [4]: 5.9% | growth inhibition [5]: 47.1% | growth inhibition [6]: -0.3%

CC(=O)NC(C)C#N (stereo unspecified)
growth inhibition [1]: -15.4% | growth inhibition [2]: -14.1% | growth inhibition [3]: -0.2% | growth inhibition [4]: -4% | growth inhibition [5]: -8.7% | growth inhibition [6]: 5.55%

CC(NNC(=O)c1ccncc1)c1ccc(Cl)cc1Cl (stereo unspecified)
growth inhibition [1]: -19.9% | growth inhibition [2]: 9.15% | growth inhibition [3]: -21.6% | growth inhibition [4]: 22.6% | growth inhibition [5]: 13.8% | growth inhibition [6]: -16.1%

CCCS(=O)(=O)N/N=C(\C)c1cccs1
growth inhibition [1]: 3.65% | growth inhibition [2]: -8.1% | growth inhibition [3]: 3.25% | growth inhibition [4]: -35.5% | growth inhibition [5]: 1.35% | growth inhibition [6]: -4.2%

O=C(Nc1ccc(Cl)cc1)c1cc2cc(N=Nc3ccc(Br)cc3)ccc2oc1=O
growth inhibition [1]: -18.1% | growth inhibition [2]: 9.75% | growth inhibition [3]: -13.3% | growth inhibition [4]: -1.65% | growth inhibition [5]: -23.9% | growth inhibition [6]: -6.65%

Nc1ncc2ncn(C3CCC(CO)O3)c2n1 (stereo unspecified)
growth inhibition [1]: -6.9% | growth inhibition [2]: -10.1% | growth inhibition [3]: -22.2% | growth inhibition [4]: -4.65% | growth inhibition [5]: -10.8% | growth inhibition [6]: -6.45%

Cc1cc(S(=O)(=O)Nc2n[nH]c(N)n2)c(Cl)cc1Cl
growth inhibition [1]: -52% | growth inhibition [2]: 1.55% | growth inhibition [3]: -56% | growth inhibition [4]: -51% | growth inhibition [5]: 9.4% | growth inhibition [6]: -48.5%

CCOC(=O)c1ccccc1O
growth inhibition [1]: -17.8% | growth inhibition [2]: -5.8% | growth inhibition [3]: -8.6% | growth inhibition [4]: -38.4% | growth inhibition [5]: -12.4% | growth inhibition [6]: 9.5%
